Inconclusive results are not listed. Active and inactive are the calls of the source. Calls come from the whole dose curve; as a rule, active = well fitted activation curve with a large enough effect; inconclusive = small, poorly fitted or top-dose-only effect; inactive = no such curve, though single readings can be large or run the other way.
molecular target: Cellular tumor antigen p53 (Homo sapiens) (UniProt P04637); test: Primary qHTS for small molecule compounds that upregulate eGFP-tagged delta133p53alpha (in N-terminal) cells. (AID 2060322); conditions: NCI-H358 eGFP-delta133p53alpha fluorescence, 24 h; activation: stronger effect = higher value;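 note: series mostly up to about 56 µM; 0% = DMSO vehicle and 100% = reference activator; nearly all actives have a fitted effect of over 75% in size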
Sequence (P04637 whole entry, looked up): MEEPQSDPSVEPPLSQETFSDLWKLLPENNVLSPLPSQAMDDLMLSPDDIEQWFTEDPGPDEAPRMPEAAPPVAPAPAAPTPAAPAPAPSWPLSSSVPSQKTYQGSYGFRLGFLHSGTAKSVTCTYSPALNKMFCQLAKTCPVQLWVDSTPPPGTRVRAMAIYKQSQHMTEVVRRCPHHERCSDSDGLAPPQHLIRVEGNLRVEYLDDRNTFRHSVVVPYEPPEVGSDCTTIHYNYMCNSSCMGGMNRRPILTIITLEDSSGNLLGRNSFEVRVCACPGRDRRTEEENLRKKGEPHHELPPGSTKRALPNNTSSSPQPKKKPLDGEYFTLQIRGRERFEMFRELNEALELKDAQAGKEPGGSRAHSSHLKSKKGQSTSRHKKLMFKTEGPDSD
Outline: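 NCI-H358 cells pre-induced 24 h with 10 ng/ml doxycycline to express N-terminal eGFP-delta133p53alpha, then dosed 24 h at 37C without doxycycline; fixed, Hoechst-stained, GFP intensity by laser scanning cytometry, normalized to DMSO (0%) and 57.5 uM 5-azacytidine (100%).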

Structure (SMILES)	activation
CC1(C)CCC2(C(=O)O)CCC3(C)C(=CCC4C5(C)CCC(O)C(C)(CO)C5C(O)CC43C)C2C1 (stereo unspecified)	-18.8% (inactive)
COC(=O)C1=CO[C@@H](O[C@@H]2O[C@H](CO)[C@@H](O)[C@H](O)[C@H]2O)[C@@H]2[C@@H](C(=O)O)CC[C@H]12	-5.34% (inactive)
COC1CCCC/C(C)=C/C2C=C(C)C(C)C3C(CC(C)C)NC(=O)C23C(=O)C1 (stereo unspecified)	-5.34% (inactive)
COCC1OC(OC(C)(C)C2CCC3(C)C=C(C4CCC5C4(C)CC(O)C4OC(C(C)(C)O)CCC45C)CCC3O2)C(NC(C)=O)C(O)C1O (stereo unspecified)	5.34% (inactive)
O=S(=O)(Nc1ccc(C(O)(C(F)(F)F)C(F)(F)F)cc1)c1cccs1	-12.3% (inactive)
CC(=O)OC[C@]12[C@@H](OC(=O)c3ccoc3)C[C@@H]3[C@@H](OC(C)=O)[C@]1(OC3(C)C)[C@@](C)(O)C[C@H](OC(=O)c1ccoc1)[C@@H]2OC(=O)c1ccoc1	-9.16% (inactive)
CC(=O)O[C@H]1[C@H](Oc2ccccc2COC(=O)C2(O)C=CCCC2=O)O[C@H](CO)[C@@H](O)[C@@H]1O (stereo partly specified)	-9.92% (inactive)
CS(=O)(=O)c1ccc([C@H](CC2CCCC2)C(=O)Nc2nccs2)cc1	-11.6% (inactive)
CCC(C)/C=C(C)/C=C/C1=CC2=C(Cl)C(=O)C(C)(OC(C)=O)C(=O)C2=CN1C(CCC(=O)O)C(=O)O (stereo unspecified)	-13% (inactive)
CCOc1ccc2nc(SCCN3CCOCC3)[nH]c2c1	-7.64% (inactive)
CCC(C)C1NC(=O)C2C(C)CCN2C(=O)C(CC(O)CO)OC(=O)CCNC(=O)C(C)N(C)C(=O)C(C(C)C)N(C)C1=O (stereo unspecified)	-6.11% (inactive)

— PubChem BioAssay (NCATS)
